The text below walks through data of PubChem BioAssay AID489018 (Southern Research Specialized Biocontainment Screening …, 2010).

The whole screen tested about 2,300 compounds, of which about 350 (15%) were called active. How the calls were made is not given here. Not all results are given here. Results with a measured potency or affinity are listed apart.

A short description of this assay: HepG2 cell cytotoxicity, dose response, cytotoxicity control for non-replicating M. tuberculosis project (AID 489018).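 Further: HepG2 human liver cells; 100% = vehicle-treated cells and 0% = background signal.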 Conditions: series mostly up to 20 µM; viability: at the top concentration.
In general, viability refers to a read-out of living cells in per cent, often relative to untreated cells. For the compound `Cc1cc(C)n2nc(S(=O)(=O)Nc3c(Cl)cccc3Cl)nc2n1`, the “viability” value was 93.4% (inactive).

As to `O=C(OCc1nnc(-c2ccccc2)o1)c1cc([N+](=O)[O-])ccc1Cl`, the “viability” value is 106% (inactive).

Turning to `O=c1c2cc(Cl)ccc2nc(-c2ccccc2Cl)n1O`, the “viability” value is 89.7% (inactive).

On to `CCOC(=O)c1ccc(COC(=O)c2ccc(-c3nnc(-c4ccccc4)o3)cc2)o1`, for which the “viability” value was 87.1% (inactive).

As to `Cc1cc(OCCCCn2ccnc2)cc(C)c1Cl`, the “viability” value is 79.8% (inactive).

For the compound `O=C(c1ccc([N+](=O)[O-])cc1[N+](=O)[O-])N1CCc2ccccc21`, the “viability” value is 94.7% (inactive).

With `Cc1ccc(S(=O)(=O)CCC(=O)Nc2nc(-c3ccncc3)cs2)cc1`, the “viability” value is 88% (inactive).

As for `CC(/C=C/c1ccccc1F)=N\NC(=O)c1ccccc1`, the “viability” value is 85.1% (inactive).

Take `O=S1(=O)C=C(Sc2nc3cc(Cl)ccc3o2)c2ccccc21`: the “viability” value was 97.2% [at 5 µM] (inactive).

Regarding `O=C1c2ccccc2CC1Sc1nnc(-c2ccncc2)o1` (stereo not given), the “viability” value was 93.4% (inactive).

As for `O=C(O)c1[nH]c(=O)[nH]c(=O)c1F`, the “viability” value was 82.3% (inactive).

For `CC1=NN(c2ccccc2)C(=O)C1C(=O)c1ccccc1` (stereo not given), the “viability” value was 104% (inactive).

For `Nc1nc2ccccc2n1C(=O)c1ccc(F)cc1`, the “viability” value is 93.2% (inactive).

`O=C(COc1ccccc1)NCCSCc1ccc(Cl)cc1`: the “viability” value was 93.8% (inactive).

On to `CCC(=O)Nc1nc2ccccc2n1Cc1ccccc1`, for which the “viability” value is 73.6% (inactive).

For `OC(COc1ccccc1Cl)CN1CCN(CC(O)COc2ccccc2Cl)CC1` (stereo not given), the “viability” value is 82.6% (inactive).

Regarding `C=CCc1ccc(OCC(O)CN2CCN(Cc3ccc(Cl)cc3)CC2)c(OC)c1` (stereo not given), the “viability” value is 79.2% (inactive).

With `O=C(Nc1ncc([N+](=O)[O-])s1)c1ccc2c(c1)OCO2`, the “viability” value is 70.5% (inactive).

As for `O=C(OCc1ccc(Cl)c(Cl)c1)c1ccccn1`, the “viability” value was 115% (inactive).

Turning to `O=C(c1ccc([N+](=O)[O-])o1)N1CCc2ccccc2C1`, the “viability” value is 102% (inactive).

Regarding `COc1cc2c(cc1OC)CN(C(=O)c1ccc([N+](=O)[O-])o1)CC2`, the “viability” value was 90.2% (inactive).

For `COc1ccccc1NC(=O)c1ccc([N+](=O)[O-])o1`, the “viability” value was 73.8% (inactive).

As to `O=C(Nc1sc2c(c1C(=O)O)CCCC2)c1ccc(F)cc1`, the “viability” value was 93.1% (inactive).

Turning to `O=C(Nc1sc2c(c1C(=O)O)CCCCC2)c1ccccc1F`, the “viability” value is 99.9% (inactive).

As for `CCOC(=O)COc1ccc2c3c(c(=O)oc2c1C)CCC3`, the “viability” value was 112% (inactive).

As for `O=C(COC(=O)c1ccc(Cl)s1)c1ccc[nH]1`, the “viability” value is 103% (inactive).

In the case of `COc1ccccc1OCCNC(=O)c1cc([N+](=O)[O-])cc([N+](=O)[O-])c1`, the “viability” value was 102% (inactive).

As to `O=C(OCC(=O)N1CCN(c2ccccc2)CC1)c1ccc2ccccc2n1`, the “viability” value was 100% (inactive).

Turning to `O=C(OCC(=O)c1c[nH]c2ccccc12)c1ccc([N+](=O)[O-])s1`, the “viability” value is 96.6% (inactive).

In the case of `CCCCCC/C(=N/O)c1ccccn1`, the “viability” value is 104% [at 5 µM] (inactive).

Regarding `c1ccc(-c2nc(NCCCn3ccnc3)c3ccccc3n2)cc1`, the “viability” value was 75.7% (inactive).

As for `Cc1cccc2cc(C#N)c(NCCCn3ccnc3)nc12`, the “viability” value was 95.8% (inactive).

On to `CC(C)OC(=O)c1cc(C(=O)c2cc(Cl)ccc2O)coc1=N`, for which the “viability” value was 91.3% (inactive).

In the case of `O=C1NN(c2ccccc2)C(=O)/C1=C/c1ccc(Sc2ccc(Cl)cc2)o1`, the “viability” value was 100% (inactive).

For `COC(=O)COc1ccc2c(-c3cccc([N+](=O)[O-])c3)cc(=O)oc2c1`, the “viability” value was 106% (inactive).

Consider `Cc1cc(NC(=O)c2cc([N+](=O)[O-])cc([N+](=O)[O-])c2)no1`, for which the “viability” value is 110% (inactive).

Regarding `NC(=O)N/N=C\c1cc(Br)ccc1O`, the “viability” value was 92.2% (inactive).

Regarding `O=C(CCc1ccccc1)NC1C2CC3CC(C2)CC1C3` (stereo not given), the “viability” value was 105% (inactive).

Regarding `Cc1cc(C(=O)N/N=C/c2cccc(Cl)c2Cl)no1`, the “viability” value is 105% (inactive).

With `C/C(=N\NC(=O)CCc1ccccc1)C1C(=O)c2ccccc2C1=O`, the “viability” value is 91.1% [at 5 µM] (inactive).

As for `CN1CC(=O)NC1=NC(=O)C12CC3CC(CC(C3)C1)C2`, the “viability” value was 96.6% (inactive).

In the case of `O=C(NNC(=O)c1cnccn1)c1ccc(Cl)c(Cl)c1`, the “viability” value is 87.6% [at 5 µM] (inactive).

As to `Cn1cnc([N+](=O)[O-])c1Sc1ccc(Br)cc1`, the “viability” value is 78.3% (inactive).

With `CCc1ccc(N2CCN(CCNC(=O)Nc3ccc(OC)cc3)CC2)cc1`, the “viability” value is 92.9% (inactive).

In the case of `O=C(OCc1cccc([N+](=O)[O-])c1)c1ccc2ccccc2n1`, the “viability” value is 104% (inactive).

On to `O=c1c2c([N+](=O)[O-])cc([N+](=O)[O-])cc2nc2ccccn12`, for which the “viability” value was 100% (inactive).

On to `CCOC(=O)C(=O)NC12CC3CC(CC(C3)C1)C2`, for which the “viability” value is 84.6% (inactive).

As for `O=C(CCCOc1ccccc1)OCn1nnc2ccccc2c1=O`, the “viability” value is 110% (inactive).

In the case of `CCOc1ccc2ccccc2c1/C=N/NC(=O)c1ccncc1`, the “viability” value was 94.8% (inactive).

For the compound `COc1ccc(NC(=O)Nc2ccc(O)c3ccccc23)cc1`, the “viability” value was 102% [at 5 µM] (inactive).

With `CCS(=O)(=O)c1ncc(Cl)c(C(=O)Nc2ccc(S(=O)(=O)N(C)c3ccccc3)cc2)n1`, the “viability” value is 81.2% [at 5 µM] (inactive).

On to `CCOC(=O)c1c(NC(=O)COC(=O)c2ccccn2)sc2c1CCC2`, for which the “viability” value was 114% (inactive).

In the case of `Clc1ccc(OCCOCCN2CCc3ccccc3C2)c(Cl)c1`, the “viability” value was 94.3% [at 5 µM] (inactive).

Turning to `CC(C)OC(=O)C(C)Oc1ccc(C(=O)NCCc2ccccc2)cc1` (stereo not given), the “viability” value is 91.1% (inactive).

Regarding `CC1(C)OC(c2ccccc2)=C/C(=C\C=N\NC(=O)c2ccncc2)O1`, the “viability” value is 91.1% (inactive).

Turning to `Cc1ccc2nc(N(CCCN(C)C)C(=O)c3ccc4c(c3)CCCC4)sc2c1`, the “viability” value is 87.7% [at 5 µM] (inactive).

Turning to `CN(C)CCC(=O)N1c2ccccc2Sc2ccc(Cl)cc21`, the “viability” value is 102% (inactive).

With `CCc1ccc(OCC(=O)NNC(=O)c2cnccn2)c(Br)c1`, the “viability” value was 98.8% (inactive).

As for `O=C(N/N=C\c1ccc(Cl)s1)C1COc2ccccc2O1` (stereo not given), the “viability” value was 97.2% [at 5 µM] (inactive).

Regarding `Clc1ccc(N=c2ssnc2Cl)nc1`, the “viability” value is 96.6% (inactive).
